Reference: the supplement of paper PMC11732987, “Enantioselective OTUD7B fragment discovery through chemoproteomics screening and high-throughput optimisation” (Communications Chemistry, 2025)
Unmarked numbers belong to inactive results.

Columns and labels:
Assay in all cases: log2 ratio of Biotin-Ahx-Ub-VS probe labelling (fragment/DMSO); higher = less target engagement (more negative = stronger competition), active = hit call of the paper (q ≤ 0.05, log2 ratio ≤ -1)
Details in all cases: compound concentration: 200 uM; treatment time: 3 h
USP19 = biological target: T1, USP19 (UniProt O94966)
T1 sequence (whole entry): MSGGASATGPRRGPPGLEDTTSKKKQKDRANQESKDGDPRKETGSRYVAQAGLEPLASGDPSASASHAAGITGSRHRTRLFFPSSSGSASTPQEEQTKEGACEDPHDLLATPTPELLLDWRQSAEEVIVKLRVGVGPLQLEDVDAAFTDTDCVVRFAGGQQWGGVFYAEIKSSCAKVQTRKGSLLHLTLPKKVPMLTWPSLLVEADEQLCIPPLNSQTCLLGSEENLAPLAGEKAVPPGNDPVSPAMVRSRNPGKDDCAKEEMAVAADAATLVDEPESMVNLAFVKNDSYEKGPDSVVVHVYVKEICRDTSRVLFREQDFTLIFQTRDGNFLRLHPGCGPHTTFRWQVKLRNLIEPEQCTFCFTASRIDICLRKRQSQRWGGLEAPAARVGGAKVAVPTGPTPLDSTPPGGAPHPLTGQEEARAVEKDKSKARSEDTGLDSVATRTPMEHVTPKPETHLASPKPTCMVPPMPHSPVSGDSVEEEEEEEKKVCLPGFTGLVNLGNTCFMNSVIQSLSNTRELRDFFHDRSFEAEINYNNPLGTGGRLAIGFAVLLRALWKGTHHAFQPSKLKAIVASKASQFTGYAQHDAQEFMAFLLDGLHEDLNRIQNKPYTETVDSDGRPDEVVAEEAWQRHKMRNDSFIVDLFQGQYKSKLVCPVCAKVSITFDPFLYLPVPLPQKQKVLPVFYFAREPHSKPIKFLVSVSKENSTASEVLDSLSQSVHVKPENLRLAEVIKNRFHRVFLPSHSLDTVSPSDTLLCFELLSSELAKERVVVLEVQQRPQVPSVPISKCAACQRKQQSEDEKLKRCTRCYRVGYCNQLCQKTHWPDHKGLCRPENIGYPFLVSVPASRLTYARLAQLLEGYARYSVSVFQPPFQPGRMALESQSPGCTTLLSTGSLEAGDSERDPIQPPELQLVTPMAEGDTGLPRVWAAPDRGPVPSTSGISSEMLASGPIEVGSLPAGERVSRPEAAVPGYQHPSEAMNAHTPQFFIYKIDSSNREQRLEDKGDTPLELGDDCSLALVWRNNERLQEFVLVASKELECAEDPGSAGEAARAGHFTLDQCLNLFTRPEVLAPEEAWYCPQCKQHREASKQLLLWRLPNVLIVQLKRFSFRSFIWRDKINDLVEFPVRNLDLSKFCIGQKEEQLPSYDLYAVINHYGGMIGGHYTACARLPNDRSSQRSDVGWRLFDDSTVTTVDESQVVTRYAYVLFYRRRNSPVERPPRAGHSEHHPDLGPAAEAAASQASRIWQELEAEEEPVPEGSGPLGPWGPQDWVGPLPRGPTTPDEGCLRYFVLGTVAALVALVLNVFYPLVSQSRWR
Method in brief: (§1)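 Values give the average log2 ratio of fragment to vehicle, assessed by unpaired t-test on global-median-normalised Spectronaut label-free quantities. Proteins needed ≥2 unique peptides. HEK293T lysate (495 µg per sample) was treated in triplicate with fragment at 200 µM or vehicle for 3 h and then with Biotin-Ahx-Ub-VS at 0.5 µM final for 1 h. Labelled DUBs were NeutrAvidin-enriched, digested and run by diaPASEF LC-MS/MS.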

USP22 = biological target: T2, USP22 (UniProt Q9UPT9)
T2 sequence (whole entry): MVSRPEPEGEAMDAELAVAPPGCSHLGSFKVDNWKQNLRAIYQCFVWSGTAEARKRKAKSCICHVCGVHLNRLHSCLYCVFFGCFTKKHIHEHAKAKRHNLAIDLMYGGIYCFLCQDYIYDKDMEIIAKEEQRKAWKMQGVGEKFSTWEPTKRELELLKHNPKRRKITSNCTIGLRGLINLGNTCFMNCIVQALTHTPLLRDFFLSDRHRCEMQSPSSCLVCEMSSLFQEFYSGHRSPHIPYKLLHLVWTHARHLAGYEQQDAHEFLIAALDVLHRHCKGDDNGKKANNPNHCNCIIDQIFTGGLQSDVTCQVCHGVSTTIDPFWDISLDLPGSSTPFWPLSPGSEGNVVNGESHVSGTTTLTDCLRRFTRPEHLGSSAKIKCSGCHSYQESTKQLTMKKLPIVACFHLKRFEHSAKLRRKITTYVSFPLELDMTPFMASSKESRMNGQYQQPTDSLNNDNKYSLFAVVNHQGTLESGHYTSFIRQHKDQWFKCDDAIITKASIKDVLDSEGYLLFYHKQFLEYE
Method in brief: as §1

USP24 = USP24 (UniProt Q9UPU5)
Method in brief: as §1

USP25 = biological target: T3, USP25 (UniProt Q9UHP3)
T3 sequence (whole entry): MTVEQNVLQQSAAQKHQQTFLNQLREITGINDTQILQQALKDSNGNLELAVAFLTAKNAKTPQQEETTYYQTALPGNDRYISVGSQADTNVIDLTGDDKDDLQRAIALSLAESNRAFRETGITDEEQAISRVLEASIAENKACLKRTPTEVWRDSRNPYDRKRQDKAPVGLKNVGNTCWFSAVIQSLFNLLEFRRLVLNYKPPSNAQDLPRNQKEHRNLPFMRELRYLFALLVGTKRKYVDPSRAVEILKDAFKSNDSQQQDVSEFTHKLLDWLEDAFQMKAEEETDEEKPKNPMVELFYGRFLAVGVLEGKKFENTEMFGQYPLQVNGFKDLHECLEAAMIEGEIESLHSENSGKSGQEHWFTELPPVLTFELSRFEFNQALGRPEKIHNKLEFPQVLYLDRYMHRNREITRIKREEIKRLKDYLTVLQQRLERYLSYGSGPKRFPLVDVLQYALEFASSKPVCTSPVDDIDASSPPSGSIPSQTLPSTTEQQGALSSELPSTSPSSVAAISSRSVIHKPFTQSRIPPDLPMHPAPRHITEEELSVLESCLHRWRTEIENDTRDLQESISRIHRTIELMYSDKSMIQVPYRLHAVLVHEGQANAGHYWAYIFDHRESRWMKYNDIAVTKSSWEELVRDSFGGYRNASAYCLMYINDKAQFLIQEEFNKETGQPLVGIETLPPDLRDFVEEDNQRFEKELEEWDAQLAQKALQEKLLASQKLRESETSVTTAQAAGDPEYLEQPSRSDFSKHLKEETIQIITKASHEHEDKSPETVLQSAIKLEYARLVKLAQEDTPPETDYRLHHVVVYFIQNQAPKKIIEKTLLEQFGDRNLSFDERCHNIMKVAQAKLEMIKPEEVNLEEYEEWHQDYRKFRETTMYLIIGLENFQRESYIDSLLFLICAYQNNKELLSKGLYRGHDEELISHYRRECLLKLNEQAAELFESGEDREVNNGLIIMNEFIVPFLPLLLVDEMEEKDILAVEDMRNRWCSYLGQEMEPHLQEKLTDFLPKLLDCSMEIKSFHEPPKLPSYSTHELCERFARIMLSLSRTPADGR
Method in brief: as §1

USP28 = biological target: T4, USP28 (UniProt Q96RU2)
T4 sequence (whole entry): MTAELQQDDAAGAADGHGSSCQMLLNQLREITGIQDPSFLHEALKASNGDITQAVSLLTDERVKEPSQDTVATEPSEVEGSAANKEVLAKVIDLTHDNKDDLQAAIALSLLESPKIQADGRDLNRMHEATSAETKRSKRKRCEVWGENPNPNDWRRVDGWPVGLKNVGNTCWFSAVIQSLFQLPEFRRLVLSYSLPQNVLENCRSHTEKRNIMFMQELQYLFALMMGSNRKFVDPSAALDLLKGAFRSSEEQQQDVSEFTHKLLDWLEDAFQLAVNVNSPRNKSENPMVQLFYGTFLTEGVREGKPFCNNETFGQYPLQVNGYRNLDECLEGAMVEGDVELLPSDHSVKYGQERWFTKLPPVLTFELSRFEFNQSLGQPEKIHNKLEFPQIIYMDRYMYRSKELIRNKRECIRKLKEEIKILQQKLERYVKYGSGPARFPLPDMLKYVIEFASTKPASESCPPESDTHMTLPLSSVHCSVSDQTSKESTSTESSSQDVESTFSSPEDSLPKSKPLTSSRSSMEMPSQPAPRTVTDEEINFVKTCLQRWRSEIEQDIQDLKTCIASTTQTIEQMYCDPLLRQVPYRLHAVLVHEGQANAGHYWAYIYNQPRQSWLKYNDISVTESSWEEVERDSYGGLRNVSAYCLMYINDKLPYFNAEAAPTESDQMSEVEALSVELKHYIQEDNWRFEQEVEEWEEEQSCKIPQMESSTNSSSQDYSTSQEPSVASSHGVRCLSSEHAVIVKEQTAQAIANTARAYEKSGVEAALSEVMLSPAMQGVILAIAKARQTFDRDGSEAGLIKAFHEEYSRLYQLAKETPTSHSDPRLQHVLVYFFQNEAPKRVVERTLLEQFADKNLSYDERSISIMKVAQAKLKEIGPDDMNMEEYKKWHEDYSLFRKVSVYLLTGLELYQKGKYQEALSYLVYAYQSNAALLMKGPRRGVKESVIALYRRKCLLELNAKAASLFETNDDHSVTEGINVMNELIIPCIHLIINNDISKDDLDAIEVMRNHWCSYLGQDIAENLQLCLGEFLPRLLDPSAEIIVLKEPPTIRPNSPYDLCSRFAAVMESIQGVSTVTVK
Method in brief: as §1

Sequence of USP24 (Q9UPU5 whole entry): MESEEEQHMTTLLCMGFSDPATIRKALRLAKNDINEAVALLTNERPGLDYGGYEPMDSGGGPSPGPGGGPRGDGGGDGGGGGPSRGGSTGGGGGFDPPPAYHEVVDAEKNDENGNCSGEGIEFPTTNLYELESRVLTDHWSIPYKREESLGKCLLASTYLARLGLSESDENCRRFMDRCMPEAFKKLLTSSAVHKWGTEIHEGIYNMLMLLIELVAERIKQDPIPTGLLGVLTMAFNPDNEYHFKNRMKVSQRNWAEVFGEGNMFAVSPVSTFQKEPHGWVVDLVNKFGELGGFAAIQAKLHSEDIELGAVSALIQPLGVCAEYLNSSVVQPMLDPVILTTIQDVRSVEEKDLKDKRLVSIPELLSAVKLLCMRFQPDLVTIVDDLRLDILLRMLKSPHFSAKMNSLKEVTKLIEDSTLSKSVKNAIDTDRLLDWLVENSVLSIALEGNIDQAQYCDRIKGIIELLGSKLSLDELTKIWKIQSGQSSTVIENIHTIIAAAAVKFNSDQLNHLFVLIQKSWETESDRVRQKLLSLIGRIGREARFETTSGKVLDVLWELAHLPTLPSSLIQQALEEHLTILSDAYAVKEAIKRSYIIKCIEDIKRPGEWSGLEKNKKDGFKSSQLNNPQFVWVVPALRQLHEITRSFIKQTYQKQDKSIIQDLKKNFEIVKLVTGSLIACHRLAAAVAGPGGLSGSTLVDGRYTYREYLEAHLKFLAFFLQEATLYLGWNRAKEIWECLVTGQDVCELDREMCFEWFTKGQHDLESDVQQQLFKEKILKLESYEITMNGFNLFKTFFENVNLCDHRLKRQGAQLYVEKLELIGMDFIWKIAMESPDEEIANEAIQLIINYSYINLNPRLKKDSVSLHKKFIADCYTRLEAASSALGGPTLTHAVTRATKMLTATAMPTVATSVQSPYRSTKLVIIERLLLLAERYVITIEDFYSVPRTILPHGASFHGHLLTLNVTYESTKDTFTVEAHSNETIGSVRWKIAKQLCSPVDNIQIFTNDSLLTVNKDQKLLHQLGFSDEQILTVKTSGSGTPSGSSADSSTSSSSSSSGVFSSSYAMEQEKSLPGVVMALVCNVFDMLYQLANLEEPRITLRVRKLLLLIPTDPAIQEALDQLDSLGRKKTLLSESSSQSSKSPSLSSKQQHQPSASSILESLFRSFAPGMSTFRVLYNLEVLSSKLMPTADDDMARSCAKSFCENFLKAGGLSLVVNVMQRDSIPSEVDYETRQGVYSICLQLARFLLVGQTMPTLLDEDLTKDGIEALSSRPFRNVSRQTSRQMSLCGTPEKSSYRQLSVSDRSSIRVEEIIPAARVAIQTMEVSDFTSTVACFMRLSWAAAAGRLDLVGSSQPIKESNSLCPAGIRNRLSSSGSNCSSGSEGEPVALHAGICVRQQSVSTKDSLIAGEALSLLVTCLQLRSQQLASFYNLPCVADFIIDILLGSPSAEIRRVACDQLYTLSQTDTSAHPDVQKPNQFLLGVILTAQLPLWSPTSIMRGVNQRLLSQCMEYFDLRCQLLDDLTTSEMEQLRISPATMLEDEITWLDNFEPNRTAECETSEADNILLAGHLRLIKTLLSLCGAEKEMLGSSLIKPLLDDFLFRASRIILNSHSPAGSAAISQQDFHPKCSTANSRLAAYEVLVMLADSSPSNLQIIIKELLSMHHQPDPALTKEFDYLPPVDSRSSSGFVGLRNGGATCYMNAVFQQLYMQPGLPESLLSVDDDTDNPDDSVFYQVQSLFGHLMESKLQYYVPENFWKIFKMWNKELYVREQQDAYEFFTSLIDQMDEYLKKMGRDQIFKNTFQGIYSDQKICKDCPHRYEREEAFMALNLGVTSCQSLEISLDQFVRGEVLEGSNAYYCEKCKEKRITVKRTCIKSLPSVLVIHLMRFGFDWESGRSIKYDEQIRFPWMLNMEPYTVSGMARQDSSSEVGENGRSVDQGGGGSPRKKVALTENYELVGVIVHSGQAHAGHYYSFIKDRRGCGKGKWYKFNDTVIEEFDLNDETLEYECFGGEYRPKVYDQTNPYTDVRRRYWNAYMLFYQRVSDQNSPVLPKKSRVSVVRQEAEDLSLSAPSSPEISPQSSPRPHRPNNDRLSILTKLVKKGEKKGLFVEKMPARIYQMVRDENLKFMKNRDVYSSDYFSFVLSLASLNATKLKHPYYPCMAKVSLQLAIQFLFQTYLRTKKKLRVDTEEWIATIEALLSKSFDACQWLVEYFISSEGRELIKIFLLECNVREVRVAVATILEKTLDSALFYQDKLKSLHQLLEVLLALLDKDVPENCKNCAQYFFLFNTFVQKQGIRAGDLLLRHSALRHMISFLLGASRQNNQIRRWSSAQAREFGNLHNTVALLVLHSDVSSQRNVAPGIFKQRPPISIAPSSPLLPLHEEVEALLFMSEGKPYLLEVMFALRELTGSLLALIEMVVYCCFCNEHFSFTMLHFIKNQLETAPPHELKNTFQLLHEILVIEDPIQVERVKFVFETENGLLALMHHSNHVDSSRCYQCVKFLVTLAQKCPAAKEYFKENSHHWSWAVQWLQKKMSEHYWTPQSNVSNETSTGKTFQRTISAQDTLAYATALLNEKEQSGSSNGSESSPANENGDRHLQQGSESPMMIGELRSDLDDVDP

CC(NC(=O)CCl)c1csc(-c2ccccc2)n1.Cl (stereo not given)
log2 ratio of Biotin-Ahx-Ub-VS probe labelling (USP19): -0.563 | log2 ratio of Biotin-Ahx-Ub-VS probe labelling (USP22): -0.723 | log2 ratio of Biotin-Ahx-Ub-VS probe labelling (USP24): -0.822 | log2 ratio of Biotin-Ahx-Ub-VS probe labelling (USP25): -0.638 | log2 ratio of Biotin-Ahx-Ub-VS probe labelling (USP28): -1.79 (active)
